Data: PubChem BioAssay (NCATS)
Results filed as inconclusive are left out. Where a call stands in place of a potency, no number is given. Activity calls are given as the source filed them. Unless noted, calls follow the shape of the dose curve; as a rule, active = well fitted curve in either direction with a large enough effect (not every such curve was filed as active); inconclusive = small, poorly fitted or top-dose-only effect, or another doubt; inactive = flat fitted curve, though single readings scatter.

How the values were obtained:
[1] = AP1 Signaling Pathway (AID 357);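 also: ME-180 reporter cells stimulated with EGF at its EC50 level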
Method in brief: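 Beta-lactamase reporter under AP-1 response element, ME-180 background. Stimulus: EC50 EGF. Compound exposure 5 h, 37 °C. Detection: CCF4, 2.5 h RT, 460/530 nm. Values: AC50 from titration.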

[2] = molecular target: Cytochrome P450 1A2 (Homo sapiens) (UniProt P05177); assay: p450-cyp1a2 (AID 410; calls by dose curve; also: potency is read from the fitted curve at half-maximal effect)
Method in brief: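 Human CYP1A2 (20nM) demethylated Luciferin-ME at its Km (100uM) in 100mM KPO4. After 10 min compound preincubation, NADPH regeneration ran the reaction 60 min at room temperature. Luciferin was read by luminescence, normalized to 57 uM furafylline.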

[3] = NFAT Signaling Pathway (AID 444); settings: Jurkat NFAT-bla M1, carbachol, beta-lactamase ratio, 5 h; at 17.2 µM (top of the series) unless noted;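 also: carbachol stimulus at about its EC50 of 1 µM final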
Method in brief: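 Jurkat cells carrying an NFAT-driven β-lactamase reporter and co-transfected muscarinic M1 receptor were treated with compound plus carbachol (1 uM final, an EC50 level) for 5 h at 37 °C. CCF4 loading followed for 1 h at RT; 460/530 nm ratio gave %activity.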

[4] = Stat Signaling Pathway (AID 446);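 also: ME-180 cervical cancer cells given 40 pM IL-6 alongside compound; SIE-controlled beta-lactamase reporter measured as 460/530 nm FRET emission ratio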
Method in brief: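 ME-180 cells carrying a SIE-driven beta-lactamase reporter are stimulated with 40 pM IL-6 for 5 h at 37C in the presence of compound. The 460/530 nm FRET substrate ratio is read after 2.5 h at RT. Data are normalised to 300 pM IL-6 and to 125 nM JAK inhibitor controls.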

[5] = molecular target: Glucocorticoid receptor (Homo sapiens) (UniProt P04150); assay: GR-GFP Redistribution (AID 450;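 active = compounds whose dose series gives a full or clear partial fitted curve of increased nuclear translocation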; also: potency is read from the fitted curve at half-maximal effect); settings: U2OS GR-GFP nuclear translocation, laser cytometry, 2 h
[6] = molecular target: Glucocorticoid receptor (Homo sapiens) (UniProt P04150); assay: GR-EFC Redistribution (AID 451; calls by dose curve; also: potency is read from the fitted curve at half-maximal effect); settings: CHO-K1 GR-EFC translocation, beta-gal luminescence, 2 h
Method in brief: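 CHO-K1 cells stably expressing nuclear-localized β-gal enzyme acceptor and GR fused C-terminally to the enzyme donor fragment; ligand-driven nuclear translocation restores β-gal by complementation. Compounds titrated up to 46 uM final, 2 h at 37 °C; luminescence read.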

[7] = molecular target: Mitogen-activated protein kinase 10 (Mus musculus) (UniProt Q61831); assay: JNK3 AlphaScreen Assay (AID 530);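 also: kinase came from lysate of stimulated human HepG2 cells; signal reports phosphorylation of biotinylated GST-cJun 1-79 at Ser73 with 10 µM ATP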
Method in brief: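 JNK3 came from HepG2 lysates pre-activated with IL-1beta and TNF-alpha and phosphorylated biotinylated GST-cJun (1-79) at 10 uM ATP, pH 7.6, room temperature. Compounds were titrated. AlphaScreen signal used anti-phospho-cJun (Ser73) antibody.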

[8] = molecular target: 3',5'-cyclic-AMP phosphodiesterase 4B (Homo sapiens) (UniProt Q07343); assay: qHTS Assay for Inhibitors of PDE-IV (AID 607; active = well fitted activation curve with a large enough effect in the main read-out, with a control signal flat, not every such curve was filed as active)
Method in brief: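 HEK293 ACTOne cells with CNG channel (1000/well), endogenous PDE4; membrane potential dye, compounds up to 22.9 uM final. Fluorescence Ex 535/Em 590; RO 20-1724 (100 uM final) as reference.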

[9] = qHTS Assay for Lipid Storage Modulators (AID 1519; calls by dose curve); settings: Drosophila S3 cells, BODIPY lipid droplet/cell ratio, laser cytometry, cells loaded with oleic acid; for activity change, negative = inhibition: at 25.7 µM (top of the series)
Method in brief: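 Cells seeded at 5,000 per well were treated with compounds over a concentration series and loaded with oleic acid (400 uM, as added). Lipid droplet fluorescence (488 nm excitation, 500-530 nm channel) was read by laser-scanning cytometry and normalized to 20 uM Triacsin C.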

[10] = molecular target: Ubiquitin carboxyl-terminal hydrolase 1 (Homo sapiens) (UniProt O94782); assay: Inhibitors of USP1/UAF1: Pilot qHTS (AID 504865; active = well fitted curve in the direction sought with a large enough effect; an effect the other way counts as inactive or inconclusive;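 also: rhodamine fluorescence freed from ubiquitin-rhodamine substrate followed over time; top concentration of the series differs between compounds; nearly all actives have a fitted effect of over 35% in size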)
Method in brief: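 Deubiquitinase activity followed as kinetic rhodamine fluorescence release from 150 nM Ub-Rho. 1 nM USP1/UAF1 with compound, after 15 min room-temperature preincubation, in HEPES pH 7.8 buffer containing TCEP, EDTA, BSA and Tween-20.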

[11] = molecular target: ATP-dependent 6-phosphofructokinase (Trypanosoma brucei brucei) (UniProt O15648); assay: qHTS Assay to Find Inhibitors of T. brucei phosphofructokinase: hit validation (AID 492961; active = well fitted curve in the direction sought with a large enough effect; an effect the other way counts as inactive or inconclusive;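 also: luminescence reports ADP formed as PFK phosphorylates fructose-6-phosphate with ATP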)
Method in brief: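 Reaction: 0.1 M triethanolamine pH 8.0, 5 mM MgCl2, F6P 0.5 mM, ATP 0.1 mM, PFK 1.25 nM, 45 min RT. Read-out: ADP-Glo luminescence. Analysis: concentration-response fits, classed by r2 and efficacy.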

[12] = molecular target: Luciferin 4-monooxygenase (Photinus pyralis) (UniProt P08659); assay: Biochemical firefly luciferase enzyme assay for NPC (AID 624030; active = well fitted curve in the direction sought with a large enough effect; an effect the other way counts as inactive or inconclusive;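 also: purified P. pyralis luciferase at 10 nM with luciferin and ATP substrate; nearly all actives have a fitted effect of over 70% in size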)
Method in brief: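 Counter-screen for direct inhibition of the luciferase enzyme by approved-drug library compounds, run at 10 nM enzyme in 50 mM Tris acetate (final). Luminescence was read within 5 min of enzyme-buffer addition and normalized to PTC124 versus DMSO (0%).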

[13] = S16 Schwann cell PMP22 intronic element firefly luciferase assay (AID 624032; active = well fitted curve in the direction sought with a large enough effect; an effect the other way counts as inactive or inconclusive; also: nearly all actives have a fitted effect of over 30% in size)
Method in brief: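 Rat S16 Schwann cells stably carrying a PMP22 intronic element-driven Fluc reporter were seeded overnight, then exposed to compounds for 24 h at 37 °C. Luminescence was normalized to PTC124 (positive control) and DMSO (0% activity).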

[14] = qHTS profiling for inhibitors of Plasmodium falciparum proliferation (AID 504749; active = well fitted curve in the direction sought with a large enough effect; an effect the other way counts as inactive or inconclusive; also: nearly all actives have a fitted effect of over 60% in size; also: potency is read from the fitted curve at half-maximal effect); settings: P. falciparum in erythrocytes, SYBR Green DNA, 72 h
Method in brief: (§1)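 P. falciparum-infected erythrocytes (0.3% parasitemia, 2.5% hematocrit final) were exposed to compounds for 72 h at 37 C in 5% CO2, then lysed with SYBR Green buffer overnight at room temperature; parasite DNA fluorescence was normalized to artemisinin and DMSO controls.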

CP191 = assay: as above; settings: P. falciparum in erythrocytes, SYBR Green DNA, 72 h; series mostly up to 12.8 µM
Method in brief: as §1

CP217 = assay: as above; settings: P. falciparum in erythrocytes, SYBR Green DNA, 72 h; series mostly up to 12.8 µM
Method in brief: as §1

CP250 = assay: as above; settings: P. falciparum in erythrocytes, SYBR Green DNA, 72 h; series mostly up to 12.8 µM
Method in brief: as §1

CP256 = assay: as above; settings: P. falciparum in erythrocytes, SYBR Green DNA, 72 h; series mostly up to 12.8 µM
Method in brief: as §1

FAB9 = assay: as above; settings: P. falciparum in erythrocytes, SYBR Green DNA, 72 h; series mostly up to 12.8 µM
Method in brief: as §1

JCK = assay: as above; settings: P. falciparum in erythrocytes, SYBR Green DNA, 72 h; series mostly up to 12.8 µM
Method in brief: as §1

[15] = measured here: cell count channel max response
[16] = measured here: lipid channel max response

Sequence of Glucocorticoid receptor (Homo sapiens) (P04150 whole entry, looked up, the tested form may be a part): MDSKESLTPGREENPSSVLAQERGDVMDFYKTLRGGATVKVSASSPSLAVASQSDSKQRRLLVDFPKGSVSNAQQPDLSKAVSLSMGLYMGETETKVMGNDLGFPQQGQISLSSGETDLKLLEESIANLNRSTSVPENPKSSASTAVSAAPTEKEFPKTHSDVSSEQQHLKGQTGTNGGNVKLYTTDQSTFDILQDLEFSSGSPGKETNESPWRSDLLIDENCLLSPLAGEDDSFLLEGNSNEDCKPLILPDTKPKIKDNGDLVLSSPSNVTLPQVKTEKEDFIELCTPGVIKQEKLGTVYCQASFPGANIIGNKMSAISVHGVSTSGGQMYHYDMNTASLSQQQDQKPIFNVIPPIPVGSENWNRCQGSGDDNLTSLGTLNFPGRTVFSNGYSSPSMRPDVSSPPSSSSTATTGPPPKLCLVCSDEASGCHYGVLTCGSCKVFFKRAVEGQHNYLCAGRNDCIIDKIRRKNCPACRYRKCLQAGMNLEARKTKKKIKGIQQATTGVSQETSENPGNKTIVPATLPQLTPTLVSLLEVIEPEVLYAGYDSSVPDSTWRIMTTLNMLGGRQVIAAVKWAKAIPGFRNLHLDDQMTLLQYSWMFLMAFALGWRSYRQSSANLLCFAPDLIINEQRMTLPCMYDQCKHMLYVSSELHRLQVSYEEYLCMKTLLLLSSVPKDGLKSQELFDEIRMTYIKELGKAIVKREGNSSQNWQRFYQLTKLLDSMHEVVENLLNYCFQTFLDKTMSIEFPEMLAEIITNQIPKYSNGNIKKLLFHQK
Sequence of Ubiquitin carboxyl-terminal hydrolase 1 (Homo sapiens) (O94782 whole entry, looked up): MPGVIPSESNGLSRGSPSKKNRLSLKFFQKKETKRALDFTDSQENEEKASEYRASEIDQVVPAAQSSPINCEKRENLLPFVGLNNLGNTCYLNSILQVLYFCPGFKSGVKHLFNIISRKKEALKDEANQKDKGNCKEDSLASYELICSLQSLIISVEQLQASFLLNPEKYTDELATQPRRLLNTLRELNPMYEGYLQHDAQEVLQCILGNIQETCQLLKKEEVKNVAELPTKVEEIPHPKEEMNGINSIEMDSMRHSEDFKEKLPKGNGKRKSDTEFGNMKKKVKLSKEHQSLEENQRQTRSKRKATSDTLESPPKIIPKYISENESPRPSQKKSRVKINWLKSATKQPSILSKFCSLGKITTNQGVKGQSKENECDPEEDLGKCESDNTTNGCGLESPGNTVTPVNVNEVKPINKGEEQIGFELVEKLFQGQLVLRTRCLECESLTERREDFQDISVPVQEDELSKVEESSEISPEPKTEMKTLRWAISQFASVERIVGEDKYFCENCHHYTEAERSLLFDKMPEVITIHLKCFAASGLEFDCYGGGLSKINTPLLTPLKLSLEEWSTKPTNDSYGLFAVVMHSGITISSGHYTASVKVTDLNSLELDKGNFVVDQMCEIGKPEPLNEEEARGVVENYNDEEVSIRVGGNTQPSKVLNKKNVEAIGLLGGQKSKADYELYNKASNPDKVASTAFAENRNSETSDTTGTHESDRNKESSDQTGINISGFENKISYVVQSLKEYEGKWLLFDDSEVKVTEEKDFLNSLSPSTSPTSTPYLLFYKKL
Sequence of 3',5'-cyclic-AMP phosphodiesterase 4B (Homo sapiens) (Q07343 whole entry, looked up): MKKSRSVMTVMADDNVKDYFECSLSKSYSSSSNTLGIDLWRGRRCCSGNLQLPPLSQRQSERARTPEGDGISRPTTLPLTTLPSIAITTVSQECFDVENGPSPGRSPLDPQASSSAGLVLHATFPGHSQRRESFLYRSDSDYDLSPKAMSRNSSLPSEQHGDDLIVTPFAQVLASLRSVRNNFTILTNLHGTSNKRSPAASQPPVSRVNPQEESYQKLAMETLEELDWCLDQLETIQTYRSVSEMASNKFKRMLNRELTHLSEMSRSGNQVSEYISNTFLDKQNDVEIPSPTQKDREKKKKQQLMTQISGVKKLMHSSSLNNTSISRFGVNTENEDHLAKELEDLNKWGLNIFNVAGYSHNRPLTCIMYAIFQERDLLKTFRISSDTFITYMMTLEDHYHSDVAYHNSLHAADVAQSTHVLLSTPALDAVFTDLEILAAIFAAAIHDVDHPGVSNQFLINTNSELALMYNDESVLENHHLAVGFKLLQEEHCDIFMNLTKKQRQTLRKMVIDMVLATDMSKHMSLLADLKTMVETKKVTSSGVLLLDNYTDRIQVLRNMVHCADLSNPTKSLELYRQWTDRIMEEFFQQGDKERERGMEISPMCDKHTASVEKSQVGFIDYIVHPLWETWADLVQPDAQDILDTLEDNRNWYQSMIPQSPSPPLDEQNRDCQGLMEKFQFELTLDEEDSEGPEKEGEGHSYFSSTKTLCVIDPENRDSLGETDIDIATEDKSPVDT
Sequence of Cytochrome P450 1A2 (Homo sapiens) (P05177 whole entry, looked up): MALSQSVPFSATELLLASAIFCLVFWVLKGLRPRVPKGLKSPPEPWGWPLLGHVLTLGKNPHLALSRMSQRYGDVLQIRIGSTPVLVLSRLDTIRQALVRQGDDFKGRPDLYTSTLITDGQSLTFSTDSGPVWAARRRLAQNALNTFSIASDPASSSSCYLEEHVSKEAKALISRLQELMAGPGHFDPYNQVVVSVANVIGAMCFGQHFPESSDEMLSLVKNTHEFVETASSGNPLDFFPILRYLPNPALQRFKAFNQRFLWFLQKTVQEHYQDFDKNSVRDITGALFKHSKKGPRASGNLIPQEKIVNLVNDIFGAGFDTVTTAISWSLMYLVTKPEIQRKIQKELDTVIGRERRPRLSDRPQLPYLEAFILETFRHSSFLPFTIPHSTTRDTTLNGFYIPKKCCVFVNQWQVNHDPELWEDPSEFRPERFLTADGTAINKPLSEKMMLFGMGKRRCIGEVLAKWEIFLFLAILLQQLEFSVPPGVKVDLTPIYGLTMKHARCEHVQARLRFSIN
Sequence of Luciferin 4-monooxygenase (Photinus pyralis) (P08659 whole entry, looked up): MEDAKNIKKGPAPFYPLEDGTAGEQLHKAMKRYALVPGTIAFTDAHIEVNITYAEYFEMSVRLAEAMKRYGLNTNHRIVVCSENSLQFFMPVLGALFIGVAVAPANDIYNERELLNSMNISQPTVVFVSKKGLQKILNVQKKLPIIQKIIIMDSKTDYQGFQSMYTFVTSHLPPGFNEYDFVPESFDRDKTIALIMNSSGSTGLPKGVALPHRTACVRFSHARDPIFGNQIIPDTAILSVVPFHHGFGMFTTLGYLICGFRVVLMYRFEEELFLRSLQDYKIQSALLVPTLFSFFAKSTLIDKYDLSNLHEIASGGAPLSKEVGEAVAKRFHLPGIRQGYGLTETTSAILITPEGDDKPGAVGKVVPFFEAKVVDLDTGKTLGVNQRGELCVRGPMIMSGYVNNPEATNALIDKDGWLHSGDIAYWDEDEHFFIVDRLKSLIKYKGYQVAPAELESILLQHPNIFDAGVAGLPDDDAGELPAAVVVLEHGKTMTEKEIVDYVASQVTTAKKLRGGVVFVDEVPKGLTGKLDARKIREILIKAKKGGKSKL
Sequence of ATP-dependent 6-phosphofructokinase (Trypanosoma brucei brucei) (O15648 whole entry, looked up): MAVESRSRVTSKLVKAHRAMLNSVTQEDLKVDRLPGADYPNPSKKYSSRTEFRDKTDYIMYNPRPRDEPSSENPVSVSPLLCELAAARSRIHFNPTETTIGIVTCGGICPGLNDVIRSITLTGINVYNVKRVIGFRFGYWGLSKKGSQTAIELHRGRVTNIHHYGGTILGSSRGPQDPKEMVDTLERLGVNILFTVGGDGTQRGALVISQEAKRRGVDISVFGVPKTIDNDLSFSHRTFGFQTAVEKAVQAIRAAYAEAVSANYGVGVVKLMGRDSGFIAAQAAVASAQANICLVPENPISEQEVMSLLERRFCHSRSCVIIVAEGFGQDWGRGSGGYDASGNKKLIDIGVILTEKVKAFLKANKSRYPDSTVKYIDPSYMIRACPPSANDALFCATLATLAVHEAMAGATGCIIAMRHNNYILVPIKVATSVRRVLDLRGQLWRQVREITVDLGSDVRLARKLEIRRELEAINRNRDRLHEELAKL

SMILES: CC(=O)N[C@H]1[C@@H](O[C@@H](C)C(=O)O)[C@H](O)[C@H](CO)O[C@@H]1O
- outcome [1]: inactive
- Potency [2]: inactive
- activity change, negative = inhibition [3]: 4.75% (inactive)
- outcome [4]: inactive
- Potency [5]: > 20.6 µM (inactive)
- Potency [6]: > 20.6 µM (inactive)
- Potency [7]: inactive
- outcome [8]: inactive
- activity change, negative = inhibition [9]: -1.67% (inactive)
- max response [9, 15]: 7.96%
- max response [9, 16]: 4.82%
- Potency [10]: inactive

SMILES: C[C@@]12CC[C@H]3[C@@H](CCC4=CC(=O)CC[C@]43C)[C@H]1CC[C@H]2C(=O)CO
- outcome [1]: inactive
- Potency [2]: inactive
- activity change, negative = inhibition [3]: -6.24% (inactive)
- outcome [4]: inactive
- Potency [5]: 0.0622 µM (active)
- Potency [6]: > 20.6 µM (inactive)
- Potency [7]: inactive
- outcome [8]: inactive
- activity change, negative = inhibition [9]: -5.79% (inactive)
- max response [9, 15]: -3.01%
- max response [9, 16]: -9.53%
- outcome [11]: inactive
- Potency [12]: inactive
- Potency [13]: inactive
- activity, negative = inhibition ([14]; at 12.8 µM (top of the series), parasite line B): 3.27% (inactive)
- Potency ([14]; parasite line A): 4.47 µM (active)
- Potency (CP191): inactive
- Potency (CP217): inactive
- Potency (CP250): inactive
- Potency (CP256): inactive
- Potency (FAB9): inactive
- Potency (JCK): inactive

SMILES: O=c1[nH]c(=O)n([C@@H]2C[C@H](O)[C@H](CO)O2)cc1C(F)(F)F
- outcome [1]: inactive
- Potency [2]: inactive
- activity change, negative = inhibition [3]: 1.4% (inactive)
- outcome [4]: inactive
- Potency [5]: > 20.6 µM (inactive)
- Potency [6]: > 20.6 µM (inactive)
- Potency [7]: inactive
- activity change, negative = inhibition [9]: -0.507% (inactive)
- max response [9, 15]: -7.04%
- max response [9, 16]: -7.97%
- Potency [10]: inactive

SMILES: COc1c2c(nc3ccccc13)O[C@H]([C@@](C)(O)CO)C2
- outcome [1]: inactive
- Potency [2]: 12.6 µM (active)
- activity change, negative = inhibition [3]: -17.9% (inactive)
- outcome [4]: inactive
- Potency [5]: > 20.6 µM (inactive)
- Potency [6]: > 20.6 µM (inactive)
- Potency [7]: inactive
- outcome [8]: inactive
- activity change, negative = inhibition [9]: 1.14% (inactive)
- max response [9, 15]: -17.8%
- max response [9, 16]: -15.2%
- Potency [10]: inactive

SMILES: Cc1n[nH]c(=O)[nH]c1=O
- outcome [1]: inactive
- Potency [2]: inactive
- activity change, negative = inhibition [3]: -10% (inactive)
- outcome [4]: inactive
- Potency [5]: > 20.6 µM (inactive)
- Potency [6]: > 20.6 µM (inactive)
- Potency [7]: inactive
- outcome [8]: inactive
- activity change, negative = inhibition [9]: 1.08% (inactive)
- max response [9, 15]: -2.21%
- max response [9, 16]: -2.22%
- Potency [10]: inactive

SMILES: CO[C@H]1[C@H](O[C@H]2O[C@@H](C)[C@@H](O[C@@H]3C[C@](C)(O)[C@H](OC(=O)CC(C)C)[C@H](C)O3)[C@@H](N(C)C)[C@@H]2O)[C@@H](CC=O)C[C@@H](C)[C@@H](O)/C=C\C=C/C[C@@H](C)OC(=O)C[C@H]1OC(C)=O
- outcome [1]: inactive
- Potency [2]: inactive
- activity change, negative = inhibition [3]: -0.256% (inactive)
- outcome [4]: inactive
- Potency [5]: > 20.6 µM (inactive)
- Potency [6]: > 20.6 µM (inactive)
- Potency [7]: inactive
- outcome [8]: inactive
- activity change, negative = inhibition [9]: -3.13% (inactive)
- max response [9, 15]: -10.5%
- max response [9, 16]: -14%
- outcome [11]: inactive
- Potency [12]: inactive
- Potency [13]: inactive
- Potency (CP256): 2 µM (active)
- Potency (FAB9): inactive
- Potency (JCK): inactive
